LYPLA1 inh: LYPLA1 (human) inhibition in PME1 counter-screen; O75608; 320,000 compounds, 0.16% hits; AID 2174; recombinant LYPLA1, FP-Rh probe fluorescence polarization; inhibition, % at 5.9 µM;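 active = inhibition above the mean of all tested compounds plus 3 SD, set per campaign, cut at about 14% in these data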;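 also: inhibitors block serine hydrolase probe labeling of LYPLA1 so polarization falls; 0% = enzyme with DMSO and 100% = wells lacking LYPLA1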
Target sequence (O75608 whole entry, looked up): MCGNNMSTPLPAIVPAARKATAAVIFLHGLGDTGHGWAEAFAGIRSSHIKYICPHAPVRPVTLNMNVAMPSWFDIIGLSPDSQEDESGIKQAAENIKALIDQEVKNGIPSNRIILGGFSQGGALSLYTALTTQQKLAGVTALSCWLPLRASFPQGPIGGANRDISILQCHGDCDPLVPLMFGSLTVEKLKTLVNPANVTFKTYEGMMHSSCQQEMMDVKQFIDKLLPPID
PME-1 inh: PME-1 (human) inhibition; Q9Y570; recombinant PME-1, FP-Rh probe fluorescence polarization; inhibition, % at 5.9 µM; 320,000 compounds, 0.53% hits; AID 2130;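 active = inhibition above the campaign mean of all compounds plus 3 SD, cut at about 26% in these data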;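 also: competitive labeling of PME-1 active site by serine hydrolase directed probe; 0% = PME-1 with DMSO and 100% = wells lacking PME-1 enzyme; inhibitors block probe labeling so polarization falls and inhibition rises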
Target sequence (Q9Y570 whole entry, looked up): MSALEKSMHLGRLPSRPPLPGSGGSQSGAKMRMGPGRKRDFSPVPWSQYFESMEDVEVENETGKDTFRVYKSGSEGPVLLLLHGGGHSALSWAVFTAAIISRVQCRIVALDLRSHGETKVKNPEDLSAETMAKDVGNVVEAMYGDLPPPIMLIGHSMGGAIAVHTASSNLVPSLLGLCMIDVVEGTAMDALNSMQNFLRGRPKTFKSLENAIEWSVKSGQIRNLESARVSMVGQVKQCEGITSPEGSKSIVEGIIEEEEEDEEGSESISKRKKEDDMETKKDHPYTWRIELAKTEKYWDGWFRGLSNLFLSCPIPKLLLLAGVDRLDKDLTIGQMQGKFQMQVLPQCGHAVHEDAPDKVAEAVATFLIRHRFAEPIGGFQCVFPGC
LYPLA2 counter: blocks human lysophospholipase 2, a PME1 counter-screen; 320,000 compounds, 0.38% hits; inhibition, % at 5.9 µM; recombinant LYPLA2, FP-Rh probe fluorescence polarization;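 active = inhibition above the screen-wide mean plus 3 SD, limit set per campaign, cut at about 26% in these data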;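 also: 0% = LYPLA2 with DMSO and 100% = wells lacking LYPLA2 enzyme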
Fam108B counter: Fam108B inhibition, counter-screen for RBBP9 inhibitors; recombinant Fam108B, FP-Rh probe fluorescence polarization; inhibition, % at 9.51 µM; 300,000 compounds, 0.33% hits; AID 1947;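 active = inhibition above the screen mean inhibition plus 3 SD, computed separately per campaign, cut at about 18% in these data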;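 also: inhibitors lower polarization as less probe binds the enzyme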
PREPL inh: human PREPL enzyme inhibition | recombinant PREPL, fluorescence polarization activity-based probe | inhibition, % at 5.96 µM | 320,000 compounds, 0.68% hits; in the data active = inhibition above about 43%;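 also: 0% = enzyme with DMSO and 100% = wells lacking enzyme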
LYPLA2 confirm: counter-screen for PME1 inhibitors: confirmation of human LYPLA2 inhibitors; shares compounds with LYPLA2 counter; inhibition, % at 5.9 µM; 1,100 compounds, 72% hits; recombinant LYPLA2, FP-Rh probe fluorescence polarization;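 active = mean inhibition across replicates above the hit cutoff set in the primary screen, cut at about 26% in these data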;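 also: blocked labeling of the enzyme by serine hydrolase FP-Rh probe lowers polarization; 0% = enzyme with DMSO and 100% = wells lacking LYPLA2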
LYPLA2 ABPP: LYPLA2 (human) inhibition, late stage results. 150 compounds, 30% hits. rhLYPLA2 in mouse brain proteome, gel ABPP FP-Rh. inhibition, % at 20 µM. shares compounds with LYPLA2 counter;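 active = inhibition of LYPLA2 enzyme probe labeling above about 50%, limit read from the data; inactive = inhibition below that limit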;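 also: loss of FP-Rh probe labeling of the LYPLA2 gel band measured as band density; 0% = DMSO only control band and 100% = blank gel background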
Starred values were filed as active, the others as inactive; / = not tested or not shown. Most compounds without a hit are left out; they make up all but 1.3% or so of the library.

SMILES | LYPLA1 inh | PME-1 inh | LYPLA2 counter | Fam108B counter | PREPL inh | LYPLA2 confirm | others
Cc1cccc2nc(-c3cccc(NC(=O)c4ccc(Cl)cc4)c3)cn12 | -5 | -36 | -19 | -22 | 11 | /
O=C1c2c(O)cc(O)cc2O[C@H](c2ccc(O)c(O)c2)[C@@H]1O | -2 | -5 | 29* | 6 | 10 | 39*
O=C(Nc1ccc(N2CCN(C(=O)c3ccc(Cl)cc3)CC2)cc1)c1ccc2c(c1)OCCO2 | 4 | 7 | 58* | 1 | 36 | 63* | LYPLA2 ABPP=24
COc1ccc(NC(=O)C2CCN(S(=O)(=O)c3c(C)noc3/C=C/N(C)C)CC2)cc1 | -2 | 13 | 6 | -3 | 6 | /
O=C(CN1C(=O)COc2ccc(S(=O)(=O)N3CCCC3)cc21)Nc1cccc(F)c1 | -2 | 5 | 41* | 3 | -2 | 47*
Cc1ncoc1C(=O)N1CCCC(N2CCN(c3cccc(C(F)(F)F)c3)CC2)C1 (configuration not stated) | 4 | 2 | 63* | -2 | 8 | 69* | LYPLA2 ABPP=46
O=[N+]([O-])c1ccc(CN2CCOCCOCCN(Cc3ccc([N+](=O)[O-])cc3)CCOCC2)cc1 | 1 | 1 | 37* | 1 | 41 | 22
O=C(c1ccc(N2CCCC2=O)cc1)N1CCN(c2ccccc2Cl)CC1 | 0 | 2 | 10 | / | 9 | /
Cc1ccc(NC(=O)CC2(CC(=O)O)CCCC2)c(C)c1 | -5 | 1 | -7 | 0 | -1 | /
COc1cccc(CN2CCNC(=O)C2CC(=O)N(C)Cc2cnccn2)c1OC (configuration not stated) | -2 | 4 | 4 | 3 | 13 | /
COc1ccc(OCc2nnc(SCC(=O)NC3CC4CCC3C4)o2)cc1 (configuration not stated) | -2 | -3 | -6 | 3 | 14 | /
CC(=O)c1ccc(N2CCN(C(=O)Nc3ccc(Cl)cc3)CC2)cc1 | 14 | -5 | 27* | 4 | 17 | 18
O=C(c1ccc(N2CCNCC2)cc1)c1cccnc1 | 4 | 2 | 26* | -2 | 7 | 9
CC(=O)Nc1ccc(NC(=O)CCC(=O)OCC(=O)c2cccc([N+](=O)[O-])c2)cc1 | -3 | 0 | -4 | 4 | -5 | /
COc1ccc(C(=O)NC(=S)Nc2cccnc2)cc1[N+](=O)[O-] | 8 | 5 | 28* | 5 | -5 | 28*
CCOc1ccccc1C(=O)OC(C)C(=O)Nc1ccc(S(=O)(=O)N2CCCC2)cc1 (configuration not stated) | -4 | 0 | 1 | / | 3 | /
C/C(CCC(C)C)=N\NC(=S)Nc1cc(S(=O)(=O)N2CCOCC2)ccc1N1CCOCC1 | 6 | 5 | 28* | 4 | 11 | 62*
COc1ccccc1NC(=O)CSc1nc2nccnc2c(=O)n1Cc1cccs1 | -3 | 11 | 27* | 4 | -1 | -4
Cc1oc(-c2ccc(Cl)cc2)nc1CS(=O)CC(=O)NC1CCCCC1 (configuration not stated) | 4 | 2 | 7 | 1 | 6 | /
O=C(O)CN1C(=O)/C(=C\c2cc(Br)ccc2OCc2ccc(F)cc2)SC1=S | -4 | 7 | 41* | -1 | 24 | 44*
O=C(NCC1CCCO1)C(c1ccc(F)cc1)N(C(=O)Cn1nnc(-c2ccc(F)cc2)n1)c1cccc(O)c1 (configuration not stated) | 0 | 8 | 0 | 1 | 24 | /
CC(Sc1ccc(S(=O)(=O)N(C)C)cn1)C(=O)NC1CCCC1 (configuration not stated) | 0 | 2 | -1 | / | -2 | /
COc1cc(-c2c(C#N)c(N)nc3c2CCCC3)cc(OC)c1OC | 5 | -6 | 5 | -3 | 3 | /
CCCCn1c(N)c(N(CCC(C)C)C(=O)c2ccc(C)c(S(=O)(=O)N3CCOCC3)c2)c(=O)[nH]c1=O | -1 | -3 | 1 | 0 | -13 | /
COc1ccc(S(=O)(=O)N(C)C)cc1NC(=O)CCNC(=O)c1ccco1 | -5 | 1 | -2 | -2 | -7 | /
SMILES | LYPLA1 inh | PME-1 inh | LYPLA2 counter | Fam108B counter | PREPL inh | LYPLA2 confirm | others
O=C(Nc1ccc(Cc2ccncc2)cc1)c1ccc(Cl)c([N+](=O)[O-])c1 | -4 | 4 | -8 | -3 | 11 | /
CCN(CC)CCN(C(=O)c1ccc(S(=O)(=O)N(C)C2CCCCC2)cc1)c1nc2c(C)cccc2s1 | -6 | -9 | 1 | -5 | 4 | /
COc1ccc(N=C2SC(C(=O)Nc3ccc4c(c3)OCO4)CC(=O)N2C)cc1 (configuration not stated) | -2 | -2 | 53* | 3 | 21 | 39*
COc1ccc(N2CCN(C(=O)c3ccc(NS(=O)(=O)c4ccccc4)cc3)CC2)cc1 | 2 | 2 | 37* | 1 | 5 | 34*
COc1ccc(N2CCN(CCC(=O)c3ccc4ccccc4c3)CC2)cc1 | 8 | -3 | 29* | 1 | 23 | 27*
COc1ccc(/C(O)=C2/C(=O)C(=O)N(CCN3CCNCC3)C2c2cccc([N+](=O)[O-])c2)cc1 (configuration not stated) | -4 | 2 | -4 | -4 | 10 | /
O=C1COc2ccc(C(=O)COC(=O)c3ccc(Cl)cc3[N+](=O)[O-])cc2N1 | 3 | 3 | 27* | 4 | 18 | 33*
CC(=O)c1ccc(N2CCN(C(=O)c3noc4c3CSc3ccccc3-4)CC2)cc1 | 6 | 0 | 44* | 1 | 23 | 17
COc1cc(-c2c(C#N)c(N)nc(SCc3ccncc3)c2C#N)cc(OC)c1OC | 3 | 5 | 35* | -3 | 12 | 29*
Cc1ccc(NC(=O)CN2C(=O)S/C(=C\c3cc(C)n(-c4cccc(C(=O)O)c4)c3C)C2=O)cc1 | -5 | -4 | 48* | -1 | 4 | 43*
CCOC(=O)N1CCC(N2C(=O)c3ccc(C(=O)Nc4cccc(OC)c4)cc3C2=O)CC1 | -4 | -5 | 7 | -1 | -3 | /
O=c1ccc(-c2ccccc2)nn1Cc1ccc(F)cc1 | 1 | 1 | 27* | 7 | -11 | 24
Cn1c(=O)cc(OCC(=O)N2CCN(c3cccc(C(F)(F)F)c3)CC2)c2ccccc21 | 3 | -1 | 33* | -5 | -24 | 62* | LYPLA2 ABPP=15
CCOC(=O)CNc1nc(Cl)nc(Nc2ccc(Cl)cc2)n1 | 2 | 4 | 8 | 0 | -12 | /
CCCCCCCCCC(=O)Nn1cnc2ccccc2c1=O | 2 | -2 | 71* | -1 | -1 | 75* | LYPLA2 ABPP=52*
CC(C)N1CCc2c(sc(NC(=O)c3ccc(C(=O)c4ccccc4)cc3)c2C(N)=O)C1 | -5 | -2 | 26* | 3 | 28 | 31*
CSc1ncccc1C(=O)OCC(=O)c1ccc(S(=O)(=O)N2CCCCC2)cc1 | 0 | -8 | 31* | -2 | 3 | 32*

High-throughput results as filed in PubChem.
